Source: PubChem (National Center for Advancing Translational Sciences (NCATS))
A selection: hits, their analogues and other compounds. The true share with any hit is near 1.1%.
TRPV1 potentiator: potentiators of human vanilloid receptor 1 (TRPV1). actives 0.02% (n = 320,000). TRPV1-expressing cells, Fluo-8 calcium influx, capsaicin EC20 potentiation. Q8NER1. AID 540277. potentiation, % at 8.33 µM; in the data active = potentiation above about 80%; inconclusive = between about 30% and that limit
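Cells expressing TRPV1 were dye-loaded with Fluo-8 and read kinetically: 10 s baseline, 3 min after compound (agonist portion), then 2 min after EC20 capsaicin (allosteric enhancer portion). Calcium-bound dye fluorescence at 480/520 nm.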
RXFP1 antag: antagonists of human relaxin receptor RXFP1. HEK293-RXFP1, relaxin-stimulated cAMP HTRF, 30 min; stronger effect = lower value. activity change, negative = inhibition, % at 57.5 µM. actives 0.59% (n = 350,000);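 active = activity change of -60% or lower, but not beyond a set lower limit; inconclusive = change between -60% and -40%, or beyond the set limit; inactive = change above -40%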
TRPV1 ag: activates the human vanilloid receptor TRPV1 | Q8NER1 | TRPV1-expressing cells, Fluo-8 calcium influx, agonist mode | activation, % at 8.33 µM | actives 0.19% (n = 320,000); in the data active = activation above about 80%; inconclusive = between about 30% and that limit
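TRPV1-expressing cells were cultured overnight at 35.5C and loaded with Fluo-8 calcium dye for 40 to 90 min at room temperature. After a 10 s baseline, compound was added and calcium influx was read kinetically for 3 min (ex 480/em 520 nm).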
RXFP1 agonist: activates the human relaxin receptor RXFP1; AID 2676; HEK293T-RXFP1 cAMP TR-FRET, 30 min; response scale: percent of porcine relaxin response, buffer zero; actives 0.3% (n = 370,000); Potency, µM (highest dose often 57.5 µM), hits mostly activators; Q9HBX9; active = well fitted activation curve with a large enough effect; inconclusive = small, poorly fitted or top-dose-only effect; note: nearly all actives have a fitted effect of over 60% in size
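Agonist response is measured as cAMP accumulation in an RXFP1-transfected HEK293T line under PDE4 inhibition. Values are scaled between buffer-only and 29 nM porcine relaxin, and EC50s come from standard Hill equation fits.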
gsp antagonist: antagonists of gsp mutant (McCune-Albright syndrome) | gsp-mutant cells, cAMP HTRF, 30 min | AID 624288 | actives 0.4% (n = 340,000) | Potency, µM (series often up to 76.9 µM), most hits filed as inhibitors; calls by dose curve; cell line not stated here;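 note: intracellular cAMP measured with PDE inhibitor Ro 20-1724 present during compound exposure; nearly all actives have a fitted effect of over 65% in size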
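Cells in G418 medium, seeded 16-24 h, 37C; buffer exchange to DPBS + 1 mM CaCl2, 0.5 mM MgCl2, 0.05% BSA; cpds in DMSO + […] (300 uM stock), 30 min 37C; HTRF cAMP detection.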
gsp ag: activates gsp, the McCune-Albright syndrome mutation. gsp mutant cells, cAMP HTRF, 30 min. Potency, µM (highest dose often 76.9 µM), usual class: activators. actives 0.13% (n = 340,000). AID 624287; active = well fitted activation curve with a large enough effect; inconclusive = small, poorly fitted or top-dose-only effect, or another doubt; inactive = no such curve, though single readings can be large or run the other way; cell line not stated here;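 note: phosphodiesterase inhibitor Ro 20-1724 added with compounds to block cAMP breakdown; nearly all actives have a fitted effect of over 60% in size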
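Cells in DMEM/10% FBS with G418 were pretreated with compounds in DMSO plus […] (300 uM stock) for 30 min at 37C. cAMP was measured by HTRF (cAMP-d2 plus anti-cAMP antibody-K) after 30 min at room temperature.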
Hits are given with their value; 0 = inactive; ? = inconclusive; - = no result shown; [ ] = dose if it differs, or a comment.

SMILES	TRPV1 potentiator	RXFP1 antag	TRPV1 ag	RXFP1 agonist	gsp antagonist	gsp ag
Cc1nc2nc(C)c(CCC(=O)N3CCN(c4ccccn4)CC3)c(C)n2n1	0	0	0	0	0	?
O=C(O)c1ccccc1N/N=C/C1=C(N2CCOCC2)C(=C\c2ccccc2)/CC1	0	0	0	0	0	0[15.4 µM]
Cc1cc(C)c(NC(=O)COC(=O)Cc2cccs2)c(C)c1	0	-109	0	0	0	0[15.4 µM]
CCN(CC)c1ccc2cc(-c3nnc(-c4ccncc4)o3)c(=O)oc2c1	?	0	107	0	0	0
O=C(Nc1ccc(C(F)(F)F)cc1)c1ccccc1	0	-	82	0	0	0
COc1ccc(C(=O)Nc2nc3ccccc3[nH]2)cc1	0	-78	0	0	0	0
NC(=O)CCCCC1CCSS1 (stereo not given)	-	-101	-	-	-	-
CC(=O)c1ccc(S(=O)(=O)N(C)CC(=O)NCC2CCCCC2)cc1	0	0	0	0	0	0
CCn1c(=S)[nH]c2c(c1=O)C(C)(C)Cc1ccccc1-2	0	0	0	16µM	0	2.8µM
COc1ccc(CC(=O)NCC(c2ccc(N(C)C)cc2)N2CCOCC2)cc1 (stereo not given)	-	0	-	0	-	-
CN(C)S(=O)(=O)n1cnc([C@H]2c3c(ncn3Cc3ccccc3)C[C@H]3COC(=O)[C@@H]32)c1	0	-	0	0	50µM	0
O=C(Nc1ccc(F)cc1)c1oc2ccccc2c1NC(=O)C1CC1	0	0	81.5	0	0	0
COc1cc(OC)c(OC)cc1/C=N/NC(=O)c1cc(-c2cccn2C)n[nH]1	0	0	0	0	0	0
COc1ccc(N(Cc2ccccc2)C(=O)CSc2nnc(Cn3nnc4ccccc43)o2)cc1	0	0	0	0	28µM	0
C[C@H]1C[C@H]2[C@@H]3CCC4=CC(=O)C=C[C@]4(C)[C@H]3C(=O)C[C@]2(C)[C@@]1(O)C(=O)CO	-	0	-	-	-	-
CC(C)c1nnc(N2C(=O)C(O)=C(C(=O)c3cccs3)C2c2ccccc2)s1 (stereo not given)	0	0	103	?	?	?
O=C(O)c1ccccc1C(=O)c1ccc(N2CCOCC2)c([N+](=O)[O-])c1	0	-69	0	0	0	0
CNC(=S)N(CCc1c(C)[nH]c2ccccc12)Cc1cccnc1	0	0	0	0	0	0
O=C1Nc2ccc(Br)cc2/C1=C/C(=O)c1ccc2c(c1)OCO2	0	-84.0	0	0	0	0
O=C1/C(=C/c2ccc(O)c(O)c2)Oc2cc(O)ccc21	0	0	0	0	0	0
Cc1cccc(NC(=O)c2ccccc2OCC(=O)c2ccccc2)c1	0	0	0	0	0	0
Cc1nnc(NC(=O)CSc2nccn2Cc2ccccc2)s1	0	0	0	0	0	0
COc1ccc(CN2C(=O)c3cccnc3C2=O)cc1S(=O)(=O)NC1CCCCC1C (stereo not given)	0	0	0	25µM	0	?
COc1ccc(C(CNC(=O)Nc2ccc(Cl)cc2)N2CCN(C)CC2)cc1 (stereo not given)	0	0	0	0	0	0
O=C(O)c1cc(-c2ccco2)nc2ccc(Br)cc12	?	0	0	13µM	0	?
SMILES	TRPV1 potentiator	RXFP1 antag	TRPV1 ag	RXFP1 agonist	gsp antagonist	gsp ag
CCCCNc1c(-c2cccc(-c3cc(C(C)=O)cs3)c2)nc2cc(C)ccn12	?	-	0	0	32µM	0
CCC(=O)NC(c1ccc(Cl)cc1Cl)c1ccc2cccnc2c1O (stereo not given)	0	-98	0	0	0	0
COc1cc(/C=C(\C#N)c2nc3ccccc3n2C)cc(OC)c1O	?	0	0	0	0	0
CCOc1ccc(CCNC(=O)c2[nH]c(C)c(C(C)=O)c2CC)cc1OCC	0	0	0	0	0	?
CCCCCC1CCC(c2n[nH]c(=S)n2C)CC1 (stereo not given)	0	-64	0	0	0	0[15.4 µM]
Nc1nc(-c2ccc(F)cc2)cc(C(F)(F)F)n1	0	0	0	0	0	0
O=C(O)c1ccc(N=Nc2c(O)[nH]c3ccccc23)cc1	?	0	0	0	28µM	?
Cc1ccc(S(=O)(=O)Nc2nc3ccccc3nc2Nc2cccc(S(=O)(=O)N3CCCC3)c2)cc1	0	0	0	0	31.6µM	?
CCc1ccc(NC(=O)c2ccc(S(=O)(=O)NCc3cccnc3)cc2)cc1	0	0	87	0	0	0
CC(=O)c1ccc(N2CCN(c3ccccc3O)CC2)c([N+](=O)[O-])c1	0	0	0	0	32µM	0[15.4 µM]
COc1ccc(/C=C2/SC(=O)N(CCNC(=O)C3COc4ccccc4O3)C2=O)cc1 (stereo not given)	0	0	0	0	?	0
CCCCOC(=O)CSC1=C(C#N)C(c2ccccc2OCC)C(C#N)C(=O)N1 (stereo not given)	0	0	0	0	32µM	0
CCC(C)NC(=O)c1ccc(-n2c(=S)[nH]c3ccccc3c2=O)cc1 (stereo not given)	0	-105	0	0	0	0[15.4 µM]
COc1cccc(CNS(=O)(=O)c2cc(CN3C(=O)c4cccnc4C3=O)ccc2OC)c1	0	0	0	0	0	0
CNS(=O)(=O)c1cccc(C(=O)OCC(=O)NC2CCCC(C)C2C)c1 (stereo not given)	-	0	-	-	0	?
CCc1ccc(NC(=O)c2onc(C)c2Cl)cc1	0	-	89	0	0	0
O=C(OCc1nnc(-c2ccccc2)o1)c1ccc(Br)o1	0	-73.2	0	0	0	0[15.4 µM]
CCOC(=O)CNC(=O)CSc1nnc(-c2cccc(C)c2)n1-c1ccc(OC)cc1	?	0	0	0	6.3µM	0
Fc1ccc(Nc2nc3ccccc3c3nncn23)c(Cl)c1	-	0	-	0	-	-
COc1ccc(-c2cc(C(F)(F)F)nc(N)n2)cc1	0	-61	0	0	0	0[15.4 µM]
COc1ccc(N(C)S(=O)(=O)c2cccc(C(=O)Nc3ccc(-n4cnnn4)cc3)c2)cc1	0	0	?	0	28µM	0
O=C(Cc1ccc(Cl)cc1)Nc1ccccc1N1CCN(C(=O)c2ccccc2)CC1	0	0	0	0	28µM	0
Cc1cc2cc(C)c(NCCNC(=O)c3ccccc3)nc2cc1C	0	0	0	0	0	0
COc1cc(/C=C(/C#N)C(=O)c2c(C)[nH]c3ccccc23)ccc1OCC#N	0	0	0	0	0	0
COc1ccc(S(=O)(=O)NCc2ccc3c(c2)CCN3C(C)=O)cc1OC	-	0	-	0	-	-
COc1ccc(Cn2c(-c3ccc(OC)c(O)c3)nc3ccccc32)cc1O	0	-72	0	0	0	0
CN1CCN(S(=O)(=O)c2ccc3c(c2)C(C)(C)C(=O)N3C)CC1	0	0	0	0	0	0
Fc1ccccc1N1CCN(c2nc(-c3cccs3)nc3ccccc23)CC1	0	0	0	0	0	0[15.4 µM]
COC(=O)c1cccc(NC(=O)c2ccc3c(c2)C(=O)N(Cc2cccnc2)C3=O)c1	0	0	0	0	?	0
CN(C)c1ccc(C(=O)/C=C/c2cccnc2)cc1	0	0	0	0	0	0
